Bioassay records deposited in PubChem by Buhrlage Lab, Dana-Farber Cancer Institute and Novartis Institutes for BioMedical Research (Cambridge, Mass).
Sampled rows, rich in hits. Any-hit rate of the full collection: about 1.2%.
USP7 block – inhibitors of human USP7 deubiquitinase; Q93009; purified USP7, Ub-rhodamine cleavage fluorescence; inhibition, % at 20 µM; 0.3% of 47,000 active
USP10 inh – inhibitors of human USP10 deubiquitinase; inhibition, % at 20 µM; 1.1% of 47,000 active; purified USP10, Ub-rhodamine fluorescence, 60 min; AID 1645856
Target sequence (Q14694 whole entry, looked up): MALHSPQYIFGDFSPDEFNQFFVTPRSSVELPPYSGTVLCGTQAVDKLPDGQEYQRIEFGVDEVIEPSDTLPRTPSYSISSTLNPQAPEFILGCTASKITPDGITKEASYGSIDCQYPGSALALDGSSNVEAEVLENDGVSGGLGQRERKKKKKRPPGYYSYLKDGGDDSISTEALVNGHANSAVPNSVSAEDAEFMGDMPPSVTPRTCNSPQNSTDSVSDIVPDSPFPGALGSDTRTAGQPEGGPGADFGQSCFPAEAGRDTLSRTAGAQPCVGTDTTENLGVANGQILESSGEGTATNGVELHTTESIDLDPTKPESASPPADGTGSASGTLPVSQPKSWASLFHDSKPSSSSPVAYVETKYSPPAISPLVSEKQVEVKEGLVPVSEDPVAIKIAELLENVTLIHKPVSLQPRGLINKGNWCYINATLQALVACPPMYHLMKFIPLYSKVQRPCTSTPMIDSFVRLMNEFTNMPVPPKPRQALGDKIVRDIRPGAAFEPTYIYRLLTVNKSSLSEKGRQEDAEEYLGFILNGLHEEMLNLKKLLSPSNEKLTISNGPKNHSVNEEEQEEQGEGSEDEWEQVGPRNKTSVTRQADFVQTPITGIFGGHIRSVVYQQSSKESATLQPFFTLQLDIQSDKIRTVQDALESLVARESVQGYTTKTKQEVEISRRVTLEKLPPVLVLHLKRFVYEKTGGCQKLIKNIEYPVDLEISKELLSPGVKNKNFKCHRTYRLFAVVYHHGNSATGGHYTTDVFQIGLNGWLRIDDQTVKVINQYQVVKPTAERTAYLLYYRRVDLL
UCHL1 block – inhibitors of human UCHL1 deubiquitinase. purified UCHL1, Ub-rhodamine cleavage fluorescence. inhibition, % at 20 µM. 0.2% of 47,000 active. AID 1645859
Of the large screens only hits and unclear results are named; the others gave an inactive call. No stated cut-off is given here; in the data, active means inhibition above about 30%; inactive means the rest.

CC1CC[C@@]2(NC1)O[C@H]1C[C@H]3[C@@H]4CC=C5C[C@@H](O)CC[C@]5(C)[C@H]4CC[C@]3(C)[C@H]1[C@@H]2C (stereo partly drawn)	none
CCCC1Cc2cc3c(c(O)c2C(=O)O1)-c1c(c(OC)c2oc4c(O[C@H]5C[C@H](O)[C@H](O[C@H]6C[C@H](O)[C@H](O[C@H]7C[C@H](OC)[C@H](O)C(C)O7)C(C)O6)C(C)O5)ccc(O)c4c(=O)c2c1O)[C@H](O)[C@@H]3O (stereo partly drawn)	none
Cn1c(=O)c2ncnnc2n(C)c1=O	USP10 inh 89, UCHL1 block 50
CN(C)[C@@H]1C(=O)C(C(N)=O)=C(O)[C@@]2(O)C(=O)C3=C(O)c4c(O)cccc4[C@@](C)(O)C3[C@H](O)[C@@H]12 (stereo partly drawn)	USP7 block 89, USP10 inh 62, UCHL1 block 90
O=C1CSC(c2ccc(F)cc2)c2c(n(C3CCCCCC3)[nH]c2=O)N1 (stereo not drawn)	none
Cc1cccc(COc2ccc(C3SCC(=O)Nc4n[nH]c(C)c43)cc2)c1 (stereo not drawn)	none
COc1c(Cl)ccc2c(=O)c3c(oc12)C1=C2[C@@H](OCO1)[C@@H](OC)c1cc4c(c(O)c1[C@@]2(O)[C@H]3O)C(=O)N(C)[C@H](OC)[C@@H]4O	none
CC(C)=CCCC1(C)C=Cc2c(O)c3c(c(CC=C(C)C)c2O1)O[C@]12C(=C[C@@H]4CC1C(C)(C)O[C@@]2(C/C=C(/C)C(=O)O)C4=O)C3=O (stereo partly drawn)	USP7 block 84, USP10 inh 75, UCHL1 block 64
Oc1ccc2cc(Br)ccc2c1CN1CC=C(c2ccccc2)CC1	none
COc1oc(C2C\C(=C/C(C)=C/C(C)=C/C(C)=C/c3ccc([N+](=O)[O-])cc3)CO2)c(C)c(=O)c1C (stereo not drawn)	none
CN(C)[C@@H]1C(=O)C(C(N)=O)=C(O)[C@@]2(O)C(=O)C3=C(O)c4c(O)cccc4[C@@](C)(O)[C@H]3C[C@@H]12	none
CC(C)=CCC[C@H](C(=O)O)[C@@H]1CC[C@]2(C)C3=C(CC[C@@]12C)[C@@]1(C)CCC(=O)C(C)(C)C1CC3 (stereo partly drawn)	USP10 inh 38
O=C(c1cc(Cl)c(Cl)[nH]1)c1cc(Cl)cc(Cl)c1O	USP10 inh 40
CN(C[C@H]1CN2CC[C@H]1C[C@@H]2CNC(=O)Nc1cccc(F)c1)c1ccccc1	none
CCC(CC(C)C(=O)O)C(=O)CC/C1=C/C(C)C/C(C)=C/C(C)C(O)C(C)CCC(CCCC/C=C/C(C)CCC(C)OC(=O)CC(CC(=O)O)C(=O)O)OC(=O)CC(C(=O)O)CC(=O)OC1 (stereo not drawn)	none
CC[C@@H]1[C@@H](C)O[C@@](O)([C@@H](C)[C@H](O)[C@H](C)[C@H]2OC(=O)/C=C/C=C/[C@H](C)[C@@H]([C@@H](C)[C@@H](O)[C@H](C)[C@@]3(O)C[C@@H](O[C@H]4C[C@H](O)[C@H](O)[C@H](C)O4)[C@H](CC)[C@@H](C)O3)OC(=O)/C=C/C=C/[C@@H]2C)C[C@H]1O[C@H]1C[C@H](O)[C@H](O)[C@H](C)O1	USP7 block 51
COC(=O)[C@]1(O)O[C@@]2(C(=O)OC)c3c(oc4cc(C)cc(O)c4c3=O)[C@H]3c4c(oc5cc(C)cc(O)c5c4=O)C[C@H]1[C@H]32	none
C/C=C/[C@H]1O[C@@](O)([C@@H](C)[C@H](O)[C@H](C)[C@H]2OC(=O)/C(OC)=C/C(C)=C[C@@H](C)[C@@H](O)[C@@H](CC)[C@@H](O)[C@H](C)C/C(C)=C/C=C/[C@@H]2OC)C[C@@H](O[C@H]2C[C@@H](O)[C@H](O)[C@@H](C)O2)[C@@H]1C	none
CCC(CC)n1[nH]c(=O)c2c1NC(=O)CSC2c1ccc2c(c1)OCO2 (stereo not drawn)	none
CO[C@H]1[C@@H](O)[C@H](C)O[C@H](O[C@H]2[C@H](Oc3cccc4c(O)c5c(=O)oc6ccc(C)c7c(=O)oc(c34)c5c67)O[C@H](C)[C@H](O)[C@@H]2O)[C@@H]1O	none
CCCCCC(O)c1c(O)cc2c(c1O)C(=O)c1c(O)cc(O)cc1C2=O (stereo not drawn)	USP10 inh 33
